Results filed as inconclusive are left out. Calls of active or inactive are those of the source. Unless noted, calls follow the shape of the full dose curve.
Legend:
[1] = target: Gonadotropin-releasing hormone receptor (Homo sapiens) (UniProt P30968); assay: Human gonadotropin-releasing hormone receptor (GnRHR) small molecule agonists, calcium flux assay in GnRHR-HEK293 cells (AID 1920063); also: nearly all actives have a fitted effect of over 35% in size
Summary of the method: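 Intracellular calcium rise is the read-out: engineered human GnRHR HEK293 cells, dye-loaded, are exposed to DMSO-dissolved compounds and fluorescence at Ex/Em 480/540 is tracked for 3 min.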

[2] = target: KiSS-1 receptor (Homo sapiens) (UniProt Q969F8); assay: Human kisspeptin (KISS1R) small molecule agonists, calcium flux assay in KISS1R-HEK293 cells (AID 1920064; active = well fitted activation curve with a large enough effect in the repeat runs)
Summary of the method: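 Concentration-response testing used 15 concentrations in triplicate on human KISS1R-expressing HEK293 cells. Calcium-dependent fluorescence (Ex/Em 480/540) was followed kinetically for 3 min after compound transfer.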

[3] = G protein-coupled receptor (GPCR) small molecule agonists, calcium flux assay: HEK293 wild type cell line counter screen (AID 1920065)
Summary of the method: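 Fluorescence intensity signals activation. After overnight (18 h) culture and a 1 h calcium dye load at 37 C, compounds are added by pin tool and the plate read at 480/540 nm for 3 min in 1 s steps.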

[4] = p53 small molecule agonists, cell-based qHTS assay with human liver microsomes (AID 1963577);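 also: p53 response element beta-lactamase reporter cells with liver microsomes plus NADPH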
Summary of the method: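 HLM-supplemented p53RE-bla reporter assay: 16 h compound exposure at 37 C, microsomes and NADPH each 0.5 mg/mL final, read by fluorescence intensity.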

[5] = p53 small molecule agonists, cell-based qHTS assay with rat liver microsomes (AID 1963578)
Summary of the method: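 Quantitative HTS of the Tox21 10K library: p53RE-bla cells, rat liver microsomes plus NADPH at 0.5 mg/mL final each, 16 h at 37 C, beta-lactamase fluorescence detection.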

[6] = p53 small molecule agonists, cell-based qHTS assay with human liver microsomes: qHTS cell viability counter screen (AID 1963579); also: nearly all actives have a fitted effect of over 45% in size
Summary of the method: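 Viability of p53RE-bla cells is measured as CellTiter-Glo luminescence following a 16 h, 37 C incubation with compound, liver microsomes from human donors and NADPH.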

[7] = p53 small molecule agonists, cell-based qHTS assay with rat liver microsomes: qHTS cell viability counter screen (AID 1963580); also: nearly all actives have a fitted effect of over 45% in size
Summary of the method: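 Luminescent ATP readout (CellTiter-Glo, 30 min at room temperature) reports viability of p53RE-bla HCT-116 cells after 16 h at 37 C with test compounds under metabolic activation by rat liver microsomes and NADPH at 0.5 mg/mL final each.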

[8] = p53 small molecule agonists, cell-based qHTS assay: qHTS cell viability counter screen (AID 1963581); also: nearly all actives have a fitted effect of over 45% in size
Summary of the method: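 Luminescence from CellTiter-Glo, reflecting ATP content, serves as the cytotoxicity measure; it is taken after the 2 h reporter substrate step in HCT-116 p53RE-bla cells dosed for 16 h at 37 C.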

[9] = target: 5-hydroxytryptamine receptor 2A (Homo sapiens) (UniProt P28223); assay: 5-hydroxytryptamine receptor 2A (HTR2A) small molecule agonists, cell-based qHTS assay (AID 1963587); also: nearly all actives have a fitted effect of over 30% in size
Summary of the method: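 HTR2A-CHO cells, plated 18 h at 37 C/5% CO2, dye-loaded 1 h at 37 C; compounds in DMSO added by pin tool (agonist mode). Intracellular calcium flux read as kinetic fluorescence on FDSS over 2 min at 1 s intervals.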

[10] = target: Muscarinic acetylcholine receptor M1 (Homo sapiens) (UniProt P11229); assay: Cholinergic receptor muscarinic 1 (CHRM1) small molecule antagonists, cell-based qHTS assay (AID 1963588); also: nearly all actives have a fitted effect of over 40% in size
Summary of the method: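 Compounds were tested at 15 concentrations in three independent runs. Dye-loaded CHRM1-CHO cells were exposed 5 min at room temperature before stimulation by acetylcholine added at 50nM. Intracellular calcium was read kinetically on FDSS for 3 min.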

[11] = target: Muscarinic acetylcholine receptor M1 (Homo sapiens) (UniProt P11229); assay: Cholinergic receptor muscarinic 1 (CHRM1) small molecule agonists, cell-based qHTS assay (AID 1963589); also: nearly all actives have a fitted effect of over 35% in size
Summary of the method: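 Fluorescent calcium dye reports M1 activation in stably transfected CHO cells. Compounds, 15 concentrations, added after 1 h dye loading at 37 C; kinetic reading at 1 sec intervals.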

[12] = cAMP Responsive Elements (CRE) small molecule agonists, cell-based qHTS assay (AID 1963590)
Summary of the method: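 Compound exposure lasted 3 h at 37 C/5% CO2 in CRE-bla HEK 293T cells grown in assay medium with 10% dialyzed FBS and 25 mM HEPES. Reporter signal came from LiveBLAzer B/G FRET substrate, 2 h, room temperature.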

[13] = cAMP Responsive Elements (CRE) small molecule antagonists, cell-based qHTS assay (AID 1963591; active = well fitted inhibition curve with a large enough effect in the signal ratio in the repeat runs, not every such curve was filed as active; the % refers to the signal ratio)
Summary of the method: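 Stimulation used NKH477 at a final 0.25 uM for 3 h in compound-treated CRE-bla HEK293T cells, seeded 18 h beforehand. Reporter activity was measured with LiveBLAzer B/G FRET substrate after 2 h at room temperature.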

[14] = target: Beta-2 adrenergic receptor (Homo sapiens) (UniProt P07550); assay: Adrenergic beta2 receptor (ADRB2) small molecule antagonists, cell-based qHTS assay (AID 1963592); also: series mostly up to about 92 µM; nearly all actives have a fitted effect of over 50% in size
Summary of the method: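 Assay format: CHO-ADRB2 cells, 18-20hr seeding at 37C/5% CO2, then compound plus 1nM isoproterenol agonist mix for 0.5hr RT. Homogeneous time-resolved fluorescence cAMP detection after 1hr, expressed as 665/615 nm ratio.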

[15] = target: Beta-2 adrenergic receptor (Homo sapiens) (UniProt P07550); assay: Adrenergic beta2 receptor (ADRB2) small molecule agonists, cell-based qHTS assay (AID 1963593);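 also: CHO cells stably overexpressing human ADRB2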
Summary of the method: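 CHO cells stably over-expressing ADRB2 were plated overnight at 37C, then dosed with compounds plus a stimulation mix containing 100uM IBMX and 25uM Ro-20-1724 for 0.5hr at room temperature. cAMP was measured by HTRF competition, 1hr.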

[16] = target: D(2) dopamine receptor (Homo sapiens) (UniProt P14416); assay: Dopamine D2 receptor (DRD2) small molecule agonists, cell-based qHTS assay (AID 1963594); also: nearly all actives have a fitted effect of over 35% in size
Summary of the method: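 HEK293 cells stably expressing DRD2 were cultured 24 h at 37 C, then given Ro20-1724 (0.1 mM final) and compounds for 10 min at room temperature. NKH477 (200nM) was then added for 30 min. cAMP was read by HTRF.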

[17] = target: D(2) dopamine receptor (Homo sapiens) (UniProt P14416); assay: Dopamine D2 receptor (DRD2) small molecule antagonists, cell-based qHTS assay (AID 1963595; active = well fitted inhibition curve with a large enough effect in the signal ratio in the repeat runs, with a control signal flat; the % refers to the signal ratio)
Summary of the method: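 Readout: HTRF cAMP, cAMP-d2 competing with cellular cAMP for anti-cAMP cryptate, read after 1 h. Cells: DRD2-HEK293. Conditions: 0.1 mM Ro20-1724, 12 nM quinpirole, 200 nM NKH477, 30 min RT.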

[18] = p53 small molecule agonists, cell-based qHTS assay (AID 1963582; active = well fitted activation curve with a large enough effect in the signal ratio in the repeat runs, not every such curve was filed as active; the % refers to the signal ratio)
Summary of the method: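 After plating, p53RE-bla cells sat 5 h in the incubator; compounds or DMSO vehicle were pinned in; a 16 h incubation at 37 C followed; FRET substrate was added and, 2 h later at RT, fluorescence was measured.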

[19] = target: 5-hydroxytryptamine receptor 2A (Homo sapiens) (UniProt P28223); assay: 5-hydroxytryptamine receptor 2A (HTR2A) small molecule antagonists, cell-based qHTS assay (AID 1963586); also: nearly all actives have a fitted effect of over 45% in size
Summary of the method: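 CHO cells stably expressing human HTR2A were plated for 18 h at 37 C, then loaded with calcium dye for 1 h. Compounds were preincubated 5 min at room temperature before DOI (4 nM solution) was added. Kinetic fluorescence was read for 3 min.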

Measured: Potency

Sequence of Muscarinic acetylcholine receptor M1 (Homo sapiens) (P11229 whole entry, looked up): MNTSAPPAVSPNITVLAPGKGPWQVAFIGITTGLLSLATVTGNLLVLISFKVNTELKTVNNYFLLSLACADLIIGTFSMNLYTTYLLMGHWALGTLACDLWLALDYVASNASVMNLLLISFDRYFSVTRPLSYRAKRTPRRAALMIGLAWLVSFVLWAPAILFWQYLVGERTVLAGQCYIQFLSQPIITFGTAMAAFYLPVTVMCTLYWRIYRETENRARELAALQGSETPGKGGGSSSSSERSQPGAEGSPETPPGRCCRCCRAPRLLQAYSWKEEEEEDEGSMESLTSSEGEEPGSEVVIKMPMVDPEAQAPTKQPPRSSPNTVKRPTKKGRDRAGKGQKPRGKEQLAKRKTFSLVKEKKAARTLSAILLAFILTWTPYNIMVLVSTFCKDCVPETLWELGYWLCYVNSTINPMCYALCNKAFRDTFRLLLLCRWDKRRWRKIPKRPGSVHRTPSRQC
Sequence of KiSS-1 receptor (Homo sapiens) (Q969F8 whole entry, looked up): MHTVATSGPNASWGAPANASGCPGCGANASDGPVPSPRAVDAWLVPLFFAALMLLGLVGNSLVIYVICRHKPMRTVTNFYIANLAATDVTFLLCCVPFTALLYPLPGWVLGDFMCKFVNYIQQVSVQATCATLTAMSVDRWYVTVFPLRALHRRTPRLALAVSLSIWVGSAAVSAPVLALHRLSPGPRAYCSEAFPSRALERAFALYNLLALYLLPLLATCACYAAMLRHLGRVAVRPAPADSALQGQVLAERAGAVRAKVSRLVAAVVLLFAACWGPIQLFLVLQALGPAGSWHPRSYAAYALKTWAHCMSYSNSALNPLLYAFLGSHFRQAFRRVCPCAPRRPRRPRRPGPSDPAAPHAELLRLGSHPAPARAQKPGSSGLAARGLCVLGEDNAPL
Sequence of D(2) dopamine receptor (Homo sapiens) (P14416 whole entry, looked up): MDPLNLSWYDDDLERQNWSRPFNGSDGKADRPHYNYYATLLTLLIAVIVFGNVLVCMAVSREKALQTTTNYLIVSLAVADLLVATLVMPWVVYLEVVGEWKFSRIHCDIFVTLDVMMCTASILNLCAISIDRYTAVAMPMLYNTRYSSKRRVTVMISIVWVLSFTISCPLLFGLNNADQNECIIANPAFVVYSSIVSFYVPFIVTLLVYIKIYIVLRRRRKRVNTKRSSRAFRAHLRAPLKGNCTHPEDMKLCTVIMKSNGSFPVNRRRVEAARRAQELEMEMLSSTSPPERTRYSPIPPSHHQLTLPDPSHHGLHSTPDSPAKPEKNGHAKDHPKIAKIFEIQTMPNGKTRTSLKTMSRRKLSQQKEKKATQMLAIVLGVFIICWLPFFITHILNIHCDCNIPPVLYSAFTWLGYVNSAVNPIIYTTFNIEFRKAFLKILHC
Sequence of Gonadotropin-releasing hormone receptor (Homo sapiens) (P30968 whole entry, looked up): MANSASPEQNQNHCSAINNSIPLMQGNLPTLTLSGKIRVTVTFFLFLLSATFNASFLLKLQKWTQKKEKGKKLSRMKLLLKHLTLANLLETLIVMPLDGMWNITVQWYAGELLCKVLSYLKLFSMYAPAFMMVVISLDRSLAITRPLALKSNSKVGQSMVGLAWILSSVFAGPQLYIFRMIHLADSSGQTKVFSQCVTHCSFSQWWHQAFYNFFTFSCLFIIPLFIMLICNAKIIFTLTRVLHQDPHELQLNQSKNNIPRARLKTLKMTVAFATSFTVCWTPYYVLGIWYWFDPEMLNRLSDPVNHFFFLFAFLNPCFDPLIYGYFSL
Sequence of Beta-2 adrenergic receptor (Homo sapiens) (P07550 whole entry, looked up): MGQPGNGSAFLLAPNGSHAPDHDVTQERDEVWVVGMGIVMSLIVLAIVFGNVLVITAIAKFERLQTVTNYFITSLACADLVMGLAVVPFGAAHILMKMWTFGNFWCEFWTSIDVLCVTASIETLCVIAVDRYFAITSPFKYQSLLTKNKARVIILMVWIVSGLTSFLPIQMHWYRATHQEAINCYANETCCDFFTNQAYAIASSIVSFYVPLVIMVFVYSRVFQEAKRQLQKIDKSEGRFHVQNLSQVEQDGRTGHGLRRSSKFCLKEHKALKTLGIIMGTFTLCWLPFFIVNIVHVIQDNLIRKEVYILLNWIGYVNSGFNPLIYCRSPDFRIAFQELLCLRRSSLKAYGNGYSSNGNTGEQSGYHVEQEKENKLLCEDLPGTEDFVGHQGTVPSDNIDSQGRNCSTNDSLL
Sequence of 5-hydroxytryptamine receptor 2A (Homo sapiens) (P28223 whole entry, looked up): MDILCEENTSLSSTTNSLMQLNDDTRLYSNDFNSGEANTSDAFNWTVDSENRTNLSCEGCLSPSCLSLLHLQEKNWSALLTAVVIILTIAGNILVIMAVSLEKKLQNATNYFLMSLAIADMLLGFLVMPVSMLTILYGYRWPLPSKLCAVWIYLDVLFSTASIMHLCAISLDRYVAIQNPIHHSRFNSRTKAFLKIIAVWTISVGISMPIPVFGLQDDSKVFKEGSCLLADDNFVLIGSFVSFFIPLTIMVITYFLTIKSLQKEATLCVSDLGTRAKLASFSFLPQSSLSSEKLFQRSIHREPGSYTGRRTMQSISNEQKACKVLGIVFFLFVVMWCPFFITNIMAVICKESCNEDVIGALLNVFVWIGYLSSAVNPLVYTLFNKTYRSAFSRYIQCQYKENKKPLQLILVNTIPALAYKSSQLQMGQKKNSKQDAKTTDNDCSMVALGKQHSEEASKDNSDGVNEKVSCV

CCCCOc1cc(C(=O)OCCN(CC)CC)ccc1N
inactive: [1] | [2] | [3] | [4] | [5] | [6] | [7] | [8] | [9] | [10] | [11] | [12] | [13] | [14] | [15] | [16] | [17]

COc1ccc2c(c1)C(=O)N(CCc1ccc(S(=O)(=O)NC(=O)NC3CCCCC3)cc1)C(=O)C2(C)C
inactive: [1] | [2] | [3] | [4] | [5] | [6] | [7] | [9] | [10] | [11] | [14] | [15] | [16] | [17]

C1=C\CC/C=C\CC/1
inactive: [1] | [2] | [3] | [4] | [5] | [7] | [8] | [18] | [9] | [10] | [11] | [12] | [13] | [14] | [15] | [16] | [17]

CCN1CCN(c2cc3c(cc2F)c(=O)c(C(=O)O)cn3C2CC2)CC1
inactive: [1] | [2] | [3] | [4] | [5] | [6] | [7] | [8] | [18] | [16] | [17]

C=C[Si](C)(C)O[Si](C)(C)C=C
inactive: [1] | [2] | [3] | [4] | [5] | [6] | [7] | [8] | [9] | [10] | [11] | [12] | [13] | [14] | [16] | [17]

CC1(C)S[C@@H]2[C@H](NC(=O)Cc3ccccc3)C(=O)N2[C@H]1C(=O)O (tested in a mixture with another compound)
inactive: [1] | [2] | [3] | [4] | [5] | [6] | [7] | [18] | [12] | [13] | [15] | [16] | [17]

CN1CCN(C2=Nc3ccccc3Oc3ccc(Cl)cc32)CC1
inactive: [1] | [2] | [3] | [4] | [5] | [6] | [7] | [18] | [9] | [10] | [16]

CCOC(=O)[C@H](CCc1ccccc1)N[C@@H](C)C(=O)N(CC(=O)O)C1Cc2ccccc2C1
inactive: [1] | [2] | [3] | [4] | [5] | [6] | [7] | [18] | [19] | [10] | [11] | [14] | [16] | [17]
